This is an account of results in PubChem BioAssay.

The subject of experiment [1] is PRMT1 (protein arginine N-methyltransferase 1). The experiment in a line: PRMT1 binders on small-molecule microarrays, primary screen, biochemical, small-molecule microarray, 635 nm fluorescence (AID 1088).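 Also: binding of Prmt1 protein to compounds spotted on small-molecule microarray slides.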 Particulars: small-molecule microarray binding, higher = more signal.
Experiment [2] in a line: yeast growth modulation, basal conditions, primary screen, YJM789 clinical isolate, OD600, 24 h (AID 1089).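 Also: growth of clinical yeast isolate S. cerevisiae YJM 789 seeded 1000 cells per well; test concentration not given here.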 Particulars: S. cerevisiae YJM789 growth, higher = more signal, called active from +8 up or from −8 down.
Experiment [3] is described as follows: fission yeast growth modulation, primary screen, strain 972, OD600, 24 h, no modulator (AID 1090).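 Also: basal condition with compound alone and no growth modifier present; test concentration not given here.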 Particulars: S. pombe 972 growth, higher = more signal, called active from +8 up or from −8 down.
The nature of experiment [4]: S. cerevisiae growth modulation with rapamycin, primary screen, strain BY4716, OD600, 96 h (AID 1091). Also: test concentration not given here. Conditions: higher = more signal, called active from +8 up or from −8 down.
For experiment [5], the target named is Torsin-1A-interacting protein 2 (Homo sapiens) (UniProt Q8NFQ8). The experiment in a line: LULL1 binders on small-molecule microarray, primary screen, cell lysate, human LULL1 lysate, 635/667 nm fluorescence (AID 1092).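 Also: probe is lysate of COS7 cells overexpressing human LULL1; score merges per-feature 667 nm fluorescence with signal-to-noise.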 Particulars: hLULL1 lysate binding, 635 nm fluorescence, higher = more signal.
Chain of Torsin-1A-interacting protein 2 (Homo sapiens) (Q8NFQ8 whole entry, looked up): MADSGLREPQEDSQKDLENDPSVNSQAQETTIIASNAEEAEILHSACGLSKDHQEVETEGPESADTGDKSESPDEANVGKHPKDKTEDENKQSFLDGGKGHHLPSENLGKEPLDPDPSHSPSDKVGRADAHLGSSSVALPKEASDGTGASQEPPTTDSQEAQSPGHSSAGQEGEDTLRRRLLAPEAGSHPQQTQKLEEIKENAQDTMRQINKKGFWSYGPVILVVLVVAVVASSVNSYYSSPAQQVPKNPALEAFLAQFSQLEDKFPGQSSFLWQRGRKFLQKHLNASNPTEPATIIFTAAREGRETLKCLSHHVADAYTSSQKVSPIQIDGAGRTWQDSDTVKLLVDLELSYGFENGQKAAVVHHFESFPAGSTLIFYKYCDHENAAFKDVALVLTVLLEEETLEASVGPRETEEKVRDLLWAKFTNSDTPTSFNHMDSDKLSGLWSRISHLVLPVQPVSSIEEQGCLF
The nature of experiment [6]: E. coli growth modulation, two-sided OD650, primary screen, E. coli filamentation project, strain DRC41, 24 h (AID 1093).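 Also: MC1000 strain lacking acrAB efflux and sulA so SOS filamentation is blocked; test concentration not given here.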 Particulars: OD650, 24 h, higher = more signal, called active from +8 up or from −8 down.
Experiment [7] in a line: small-molecule microarray binders of probe aLefty2, primary screen, biochemical, biotinylated probe, 635/667 nm fluorescence (AID 1094).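 Also: score merges spot fluorescence near 667 nm with spot signal-to-noise ratio.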 Conditions: higher = more signal.
The subject of experiment [8] is Noggin (protein binding on small-molecule microarray). Kind of experiment: Noggin binders on small-molecule microarray, primary screen, biochemical, 635/667 nm fluorescence (AID 1095).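 Also: score merges 667 nm feature fluorescence with signal to noise over triplicate slides.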 Particulars: 635 nm fluorescence, higher = more signal.
Experiment [9] has as its target Neurogenic locus notch homolog protein 3 (Homo sapiens) (UniProt Q9UM47). The experiment in a line: NOTCH3 binders on small-molecule microarray, primary screen, biochemical, 635/667 nm fluorescence (AID 1096). Conditions: NOTCH3 binding, 635 nm fluorescence, higher = more signal.
The nature of experiment [10]: small-molecule microarray binders of probe aEGFR, primary screen, biochemical, biotinylated probe, 635/667 nm fluorescence (AID 1097).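 Also: probe is a biotinylated anti-EGFR antibody binding compounds printed on slides; score combines fluorescence near 667 nm and signal to noise of each spot.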 Particulars: higher = more signal.

The source made the active and inactive calls.

Chain of Neurogenic locus notch homolog protein 3 (Homo sapiens) (Q9UM47 whole entry, looked up): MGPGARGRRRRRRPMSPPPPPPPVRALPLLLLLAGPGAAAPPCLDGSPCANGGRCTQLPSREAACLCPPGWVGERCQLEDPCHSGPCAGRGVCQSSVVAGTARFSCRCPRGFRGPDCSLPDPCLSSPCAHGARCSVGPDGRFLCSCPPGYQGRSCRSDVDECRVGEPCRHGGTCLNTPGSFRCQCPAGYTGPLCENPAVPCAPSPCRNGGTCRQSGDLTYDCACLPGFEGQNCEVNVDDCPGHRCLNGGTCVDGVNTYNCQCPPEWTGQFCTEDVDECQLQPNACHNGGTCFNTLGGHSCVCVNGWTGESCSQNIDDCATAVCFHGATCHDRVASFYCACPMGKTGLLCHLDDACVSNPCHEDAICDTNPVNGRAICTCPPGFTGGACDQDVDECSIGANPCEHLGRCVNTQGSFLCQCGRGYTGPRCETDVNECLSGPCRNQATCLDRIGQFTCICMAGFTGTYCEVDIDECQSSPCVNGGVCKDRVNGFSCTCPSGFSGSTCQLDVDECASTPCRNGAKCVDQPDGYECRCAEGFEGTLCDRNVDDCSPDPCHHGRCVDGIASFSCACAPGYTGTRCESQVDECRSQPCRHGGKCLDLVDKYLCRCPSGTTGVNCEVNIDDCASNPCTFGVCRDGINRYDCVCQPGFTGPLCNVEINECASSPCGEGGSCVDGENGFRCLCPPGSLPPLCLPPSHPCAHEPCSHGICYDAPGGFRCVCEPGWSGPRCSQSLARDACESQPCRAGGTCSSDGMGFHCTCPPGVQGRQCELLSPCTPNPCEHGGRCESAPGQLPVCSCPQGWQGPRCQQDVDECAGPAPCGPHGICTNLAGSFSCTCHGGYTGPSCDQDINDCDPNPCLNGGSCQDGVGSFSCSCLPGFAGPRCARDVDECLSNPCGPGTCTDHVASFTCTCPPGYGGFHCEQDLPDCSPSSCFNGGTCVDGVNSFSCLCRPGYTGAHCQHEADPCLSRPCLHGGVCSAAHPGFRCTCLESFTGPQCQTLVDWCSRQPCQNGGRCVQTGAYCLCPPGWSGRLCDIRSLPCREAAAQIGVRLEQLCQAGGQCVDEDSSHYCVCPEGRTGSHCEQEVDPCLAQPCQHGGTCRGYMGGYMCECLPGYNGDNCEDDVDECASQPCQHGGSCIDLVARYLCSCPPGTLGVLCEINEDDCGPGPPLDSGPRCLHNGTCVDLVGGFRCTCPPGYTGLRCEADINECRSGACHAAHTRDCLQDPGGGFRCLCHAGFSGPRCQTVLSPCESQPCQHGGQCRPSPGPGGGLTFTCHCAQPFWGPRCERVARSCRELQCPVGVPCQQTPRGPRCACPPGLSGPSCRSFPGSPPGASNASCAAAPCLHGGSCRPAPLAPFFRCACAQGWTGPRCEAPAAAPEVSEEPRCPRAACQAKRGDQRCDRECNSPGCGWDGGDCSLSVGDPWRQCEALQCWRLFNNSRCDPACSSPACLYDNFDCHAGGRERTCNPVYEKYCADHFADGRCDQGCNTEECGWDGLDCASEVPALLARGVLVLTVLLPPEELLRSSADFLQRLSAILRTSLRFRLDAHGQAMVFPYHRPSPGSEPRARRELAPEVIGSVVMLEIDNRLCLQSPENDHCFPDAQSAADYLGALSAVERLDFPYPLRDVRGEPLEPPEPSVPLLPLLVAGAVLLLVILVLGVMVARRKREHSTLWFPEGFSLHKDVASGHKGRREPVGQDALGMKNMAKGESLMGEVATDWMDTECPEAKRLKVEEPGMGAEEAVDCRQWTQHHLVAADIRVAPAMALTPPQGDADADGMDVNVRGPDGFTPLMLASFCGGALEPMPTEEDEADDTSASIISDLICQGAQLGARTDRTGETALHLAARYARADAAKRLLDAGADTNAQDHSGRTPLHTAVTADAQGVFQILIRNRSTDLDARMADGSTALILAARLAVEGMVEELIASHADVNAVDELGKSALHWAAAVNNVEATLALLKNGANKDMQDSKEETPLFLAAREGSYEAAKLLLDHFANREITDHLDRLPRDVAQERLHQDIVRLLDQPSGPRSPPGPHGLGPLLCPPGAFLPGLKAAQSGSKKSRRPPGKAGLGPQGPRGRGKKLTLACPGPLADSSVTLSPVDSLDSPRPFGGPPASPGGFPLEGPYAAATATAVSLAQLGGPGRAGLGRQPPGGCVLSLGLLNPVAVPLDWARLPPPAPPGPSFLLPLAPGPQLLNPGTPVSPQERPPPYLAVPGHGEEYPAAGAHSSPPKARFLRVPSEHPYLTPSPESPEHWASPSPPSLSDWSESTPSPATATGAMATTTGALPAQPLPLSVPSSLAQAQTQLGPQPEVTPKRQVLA

Turning to `CC(C)C(O)C1C=CC2C(=O)N(c3ccccc3)C(=O)C2N1Nc1ccc(C#N)cc1` (stereo not given), the composite z-score in experiment [1] is 1.04; in experiment [5], 3.17; in experiment [7] it was 0.576; in experiment [8] it was -0.388; in experiment [9], 0.903; in experiment [10], 0.154. For the same compound, the z-score in experiment [2] is -0.108 (inactive); in experiment [3] it was 0.349 (inactive); in experiment [4] it was 1.39 (inactive); in experiment [6], -0.364 (inactive).

Regarding `CS(=O)(=O)CCOC(=O)C1=CC(c2ccc(CO)cc2)=CC(C2CC2)N(Cc2cc3c(cc2Br)OCO3)C=C1C(=O)OCCS(C)(=O)=O` (stereo not given), the composite z-score in experiment [1] stood at 1.47; in experiment [5] it was 2.83; in experiment [7], 0.17; in experiment [8] it was 0.782; in [9] it was 0.929; in experiment [10], 0.0796. Further, the z-score in experiment [2] is -0.938 (inactive); in experiment [3], -6.09 (inactive); in experiment [4], -0.247 (inactive); in experiment [6], 0.514 (inactive).

Turning to `CC1CC/C=C\[C@H]2OC34C=CCN(Cc5ccccc5)C(=O)[C@H]3N(CCCCCO)C(=O)[C@@H]4C2C(=O)O1` (stereo not given in full), the composite z-score in experiment [1] is -0.822; in experiment [5], -0.259; in experiment [7], -0.166; in experiment [8], -1.07; in experiment [9], -0.629; in [10] it was -0.206. Also, the z-score in experiment [2] is 0.0898 (inactive); in experiment [3] it was 0.0077 (inactive); in experiment [4] it was -0.506 (inactive); in experiment [6], -0.964 (inactive).

Turning to `COC(=O)C(CC#Cc1ccc2c(c1)[C@]1(C(=O)N2)[C@H](c2ccc(OCCO)cc2)N2[C@H](c3ccccc3)[C@H](c3ccccc3)OC(=O)[C@H]2[C@@H]1C(=O)NC[C@H](O)c1ccccc1)C(=O)OC`, the composite z-score is 1.54 in experiment [1]; 2.41 in experiment [5]; -0.141 in experiment [7]; 0.617 in experiment [8]; 0.908 in experiment [9]; -0.0856 in experiment [10]. Moreover, the z-score in [2] was 2.37 (inactive); in experiment [3] it was 0.31 (inactive); in experiment [4] it was 7.43 (inactive); in experiment [6], 1.89 (inactive).

Regarding `O=C1OCCC=C[C@H]2OC34C=CCN(c5ccc6ccccc6c5)C(=O)[C@H]3N(CCCCCO)C(=O)[C@@H]4C12` (stereo not given in full), the composite z-score is 0.737 in experiment [1]; 2.42 in [5]; -0.0953 in experiment [7]; -0.586 in experiment [8]; -0.039 in experiment [9]; -0.157 in experiment [10]. Further, the z-score in experiment [2] was -0.748 (inactive); in [3] it was -1.64 (inactive); in experiment [4], -0.8 (inactive); in experiment [6], 1.12 (inactive).

Regarding `COc1cc2c(cc1OC)CN(C(=O)[C@@H]1[C@H]3C(=O)O[C@H](c4ccccc4)[C@H](c4ccccc4)N3[C@H](c3ccccc3OCCO)[C@@]13C(=O)Nc1ccc(C#CCNC(N)=O)cc13)CC2`, the composite z-score in [1] is 1.48; in experiment [5], 2.61; in experiment [7], 0.257; in experiment [8], 1.09; in [9], 1.08; in [10], -0.0873. Also, the z-score in experiment [2] is 0.443 (inactive); in [3], 1 (inactive); in experiment [4], 3.09 (inactive); in [6], 0.912 (inactive).

With `O=C(O)[C@H]1C[C@H]2C(=O)NCC(=O)N2[C@H]1c1ccc(O)cc1`, the composite z-score in experiment [1] was 0.294; in [5], 1.05; in [7], -0.025; in experiment [8] it was 0.884; in experiment [9], 0.55; in experiment [10], 0.308. Moreover, the z-score in experiment [2] was -0.512 (inactive); in experiment [3], -0.81 (inactive); in experiment [4] it was -0.373 (inactive); in experiment [6], 1.68 (inactive).

Take `CC(C)N1C(=O)c2ccccc2[C@@H](C(=O)NCCCN(C)C)[C@@H]1c1ccc(CO)cc1`: the composite z-score is -0.468 in experiment [1]; 1.3 in experiment [5]; 0.196 in experiment [7]; -0.879 in experiment [8]; -0.807 in [9]; -0.0435 in [10]. Further, the z-score was -0.545 (inactive) in [2], -0.672 (inactive) in experiment [3], -0.181 (inactive) in experiment [4] and -1.04 (inactive) in experiment [6].

Take `C#CCN(C(/C=C/c1ccccc1)CO)C(C(=O)O)c1ccccc1` (stereo not given): the composite z-score in experiment [1] is -1.05; in [5] it was -0.595; in experiment [7], -0.0849; in [8], 0.274; in experiment [9], -0.715; in experiment [10], -0.101. For the same compound, the z-score is 0.339 (inactive) in experiment [2], -1.13 (inactive) in [3], 0.148 (inactive) in experiment [4] and 2.19 (inactive) in experiment [6].

Turning to `COC(=O)c1ccc(C23CC2(C(NP(=O)(c2ccccc2)c2ccccc2)c2ccccc2)C3)cc1` (stereo not given), the composite z-score in experiment [1] was 0.214; in experiment [5] it was 3.18; in experiment [7], 0.888; in experiment [8], 0.13; in [9], 1.07; in experiment [10], 0.0632. For the same compound, the z-score is -2.72 (inactive) in experiment [2], -1.76 (inactive) in [3], -0.789 (inactive) in [4] and 0.259 (inactive) in [6].

`COC(=O)C[C@H]1O[C@]2(C(=O)N(Cc3ccccc3)c3ccc(NC(C)=O)cc32)[C@@H](C)[C@@H]1[Si](C)(C)c1ccc(OC)cc1`: the composite z-score in experiment [1] was 0.994; in experiment [5], 1.56; in experiment [7], -0.082; in experiment [8] it was 1.09; in experiment [9], 1.14; in experiment [10], -0.108. The z-score was 0.747 (inactive) in experiment [2], 0.19 (inactive) in experiment [3], 2.53 (inactive) in [4] and 0.0208 (inactive) in experiment [6].

For `COCC(=C=CC[C@@H](O)c1ccc(CO)o1)CCO`, the composite z-score was 0.737 in [1]; -0.816 in experiment [5]; -0.256 in experiment [7]; 1.33 in experiment [8]; 0.735 in [9]; -0.0943 in experiment [10]. Further, the z-score was -3.24 (inactive) in experiment [2], -2.34 (inactive) in experiment [3], -2.27 (inactive) in [4] and 1.6 (inactive) in [6].

Take `CN1CCC(CCCO)=CC1c1ccc(CN2CCCC2)cc1` (stereo not given): the composite z-score in experiment [1] is 1.54; in experiment [5], 2.18; in [7] it was 0.36; in experiment [8], 1.72; in experiment [9] it was 1.07; in [10], 0.337. Besides, the z-score is -1.05 (inactive) in experiment [2], -2.41 (inactive) in [3], -0.763 (inactive) in experiment [4] and -0.145 (inactive) in experiment [6].

Take `Cc1ccc(S[C@]2(C(=O)NC3CC3)CC(=O)N(Cc3ccccc3)[C@@H]2c2ccc(CO)cc2)cc1`: the composite z-score in [1] was 0.0655; in experiment [5] it was 2.08; in experiment [7], 0.0704; in [8], -0.347; in experiment [9], -0.462; in experiment [10], -0.0778. For the same compound, the z-score is -0.592 (inactive) in [2], -0.852 (inactive) in experiment [3], -0.168 (inactive) in experiment [4] and -0.445 (inactive) in experiment [6].
